# Screens from PubChem BioAssay.
# A selection: hits, their analogues and other compounds. The true share with any hit is near 3.2%.
# Marburg entry inh: qHTS for inhibitors of binding or entry into cells for Marburg Virus; AID 540276, 2011; 1.8% of 300,000 active; Marburg virus pseudotyped entry inhibition, cell reporter; Potency, µM (top dose mostly 37.8 µM), for the others: top-dose activity change, negative = inhibition, hits mostly inhibitors; calls by dose curve; tested in HEK293 cells
# LASV entry inh: qHTS for Inhibitors of binding or entry into cells for Lassa Virus; AID 540256, 2011; Lassa virus pseudotype entry inhibition, cell reporter; Potency, µM (series often up to 37.9 µM), without a hit: at the top dose activity change, negative = inhibition, usual class: inhibitors; 1.2% of 300,000 active; calls by dose curve; tested in HEK293 cells; further: nearly all actives have a fitted effect of over 50% in size
# FMDV inh: High Throughput Screening for Foot and Mouth Disease Virus Antivirals. FMDV antiviral cell-based qHTS. Potency, µM (highest dose often 57.9 µM), for the others: at the top dose activity change, negative = inhibition, usual class: inhibitors. 1.2% of 410,000 active; calls by dose curve; tested in HEK293T cells; further: read-out not given here; nearly all actives have a fitted effect of over 45% in size
# VACV mCherry inh: qHTS for Stage-Specific Inhibitors of Vaccinia Orthopoxvirus: mCherry Reporter Primary qHTS; 0.63% of 310,000 active; Potency, µM (doses to about 36.5 µM), for the others: top-dose activity change, negative = inhibition, usual class: inhibitors; AID 720579, 2013; Vaccinia virus mCherry reporter infection, fluorescence; calls by dose curve; tested in A549 cells; further: nearly all actives have a fitted effect of over 35% in size
# VACV Venus inh: qHTS for Stage-Specific Inhibitors of Vaccinia Orthopoxvirus: Venus Reporter Primary qHTS. Potency, µM (doses to about 36.5 µM), without a hit: top-dose activity change, negative = inhibition, actives largely listed as inhibitors. 0.46% of 330,000 active. Vaccinia virus Venus reporter expression, fluorescence; calls by dose curve; tested in A549 cells; further: nearly all actives have a fitted effect of over 30% in size
# Starred values were filed as active, the others as inactive; i = inactive; ? = inconclusive; . = no result given; ! = a repeat was not active; [ ] = remark or other dose. On the % scale 0 is the no-effect control and ±100 the full control effect; potency means the concentration at half of the fitted maximal effect.
SMILES,Marburg entry inh,LASV entry inh,FMDV inh,VACV mCherry inh,VACV Venus inh
O=C(NCc1ccccc1)c1cc2sccc2n1Cc1ccc(Cl)cc1,-11%[46.1 µM],11%[46.1 µM],-1%,-2%,-3%
CC1CCc2c(sc3ncn(CC(=O)N=Nc4c(O)[nH]c5ccccc45)c(=O)c23)C1 (configuration not stated),.,.,0%,.,.
COC(=O)C1=C(C)NC2=C(C(=O)c3ccccc32)C1c1cccc(OC)c1 (configuration not stated),.,.,-13%,.,.
O=C(C1CCC1)N1CCCc2cc(S(=O)(=O)N3CCN(c4ccccc4)CC3)ccc21,.,11µM*,?,-5%,-18%
Cc1ccc(Cl)cc1N1CCN(c2ncnc3c2nc2n3CCCC2)CC1,.,?,28µM*,-30%,?
Cc1cccc(C)c1OC[C@H](O)CNS(=O)(=O)c1ccccc1C(=O)N1CCOCC1,12%[46.1 µM],.,.,.,.
CCN(CC)S(=O)(=O)c1cc(NC(=O)CCNC(=O)c2ccco2)ccc1C,-5%[46.1 µM],1%[46.1 µM],-14%,-16%,-7%
O=C1OC/C(=C(/O)c2ccc(Cl)cc2)C1=O,.,.,5%,.,.
O=S(=O)(CS(=O)(=O)c1ccccc1)c1ccccc1,-19%[46.1 µM],11%[46.1 µM],5%,i,-19%
CN(C)c1ncnc2c1ccn2C1OC(CO)C(O)C1O (configuration not stated),2.2µM*,3.5µM*,-25%,?,?
CCC(=O)Nc1nc(C)c(-c2csc(Nc3ccc(C(=O)O)cc3)n2)s1,8%[46.1 µM],-16%[46.1 µM],6%,?,-17%
O=C(Nc1cccc(-c2cn3c(n2)SCC3)c1)c1ccc2ccccc2n1,-18%[46.1 µM],.,17%,-14%,-6%
O=C1NN(c2ccccc2)C(=O)/C1=C/c1ccc(-c2ccc(C(=O)O)cc2)o1,.,.,3%,.,.
CCC(=NCc1ccco1)c1c(O)n(C2CCCCC2)c(=O)[nH]c1=O,-2%,3.7µM*,?,.,.
CC(C)(C)c1cc(C(=O)Nc2cccnc2)cc(C(=O)Nc2cccnc2)c1,?,-11%,-23%,-10%,-27%
CCOC(=O)c1noc2ncnc(Nc3cc(Cl)c(OC)cc3OC)c12,.,13%[46.1 µM],-6%,-4%,0%
Cc1cc(CN(C)C(=O)c2ccc(OC3CCN(CCc4ccccc4)CC3)cc2)on1,3.2µM*,24%[46.1 µM],0%,i,-18%
COc1ccccc1CN1CC(C(=O)NCc2cccnc2)CC1=O (configuration not stated),?,22%,.,-5%,-1%
FC(F)Oc1ccc(NC(=S)NC23CC4CC(CC(C4)C2)C3)cc1,-29%[46.1 µM],2.5µM*,?,-3%,-22%
COc1ccc(S(=O)(=O)N2CCCCC2)cc1NC(=O)C1COc2ccccc2O1 (configuration not stated),11µM*,?,?,-20%,-14%
C=CCn1cccc(/C=C/C(=O)c2ccc(C(C)(C)C)cc2)c1=S,?,16µM*,25µM*,?,?
Cc1cncn1CCc1nc2c3ccccc3nc(SCC(=O)Nc3cccc(Cl)c3)n2n1,6.5µM*,?,-17%,-13%,?
CC(C)(C)c1ccc(NC(=O)COC(=O)c2ccc(NS(=O)(=O)c3ccc(F)c(F)c3)cc2)cc1,?,13µM*,?,-1%,?
CCOC(=O)C1(C)CCCN(C(=O)c2cc(F)ccc2C)C1 (configuration not stated),.,.,-4%,28%,4%
CC(C)CO/N=C1\C[C@@H](O)[C@@H](O)[C@@H]2[C@@H]3C(=O)N(C4CCCCC4)C(=O)[C@@H]3CC[C@@H]12,-14%[14.2 µM],.,.,.,.
SMILES,Marburg entry inh,LASV entry inh,FMDV inh,VACV mCherry inh,VACV Venus inh
Fc1ccccc1N1CCN(C2CCN(Cc3c[nH]c4ccccc34)CC2)CC1,9.2µM*,?,.,-9%,0%
COC(=O)Nc1nc2ccc(Oc3ccc(NC(=O)Nc4ccccc4)cc3)cc2[nH]1,.,3.1µM*,.,.,.
CC(=O)c1ccc(NC(=O)Cn2c3ccccc3c3nc(=O)cc(C)n32)cc1,.,.,8%,1%,-12%
CC(C)n1c(SCC(=O)Nc2nc3ccccc3s2)nc2c1c(=O)n(C)c(=O)n2C,?,-20%,22µM*,-23%,-12%
Cc1ccc(S(=O)(=O)NCCSc2nnnn2-c2cc(C)ccc2C)cc1,?,8.9µM*,-11%,-21%,?
COc1ccc(OC)c(C2C3=C(COC3=O)Nc3cc4c(cc32)OCO4)c1 (configuration not stated),0.26µM*,-33%,-22%,.,.
O=C(CCNS(=O)(=O)c1ccc2c(c1)CCN2C(=O)C1CC1)N1CCN(c2ccccc2F)CC1,.,-10%[46.1 µM],0%,-21%,-6%
COc1ccc(-n2cc(C(=O)c3ccccc3O)cn2)cc1,?,4µM*,-51%,-10%,-7%
CS(=O)(=O)c1ccc(Cl)c(NC(=O)CSc2n[nH]c(-c3cccs3)n2)c1,.,.,-5%,.,.
Cc1nn(-c2ccccc2)c(N2CCCC2)c1/C=N/NC(=O)c1cc2ccccc2cc1O,-7%,5%,40µM*,-30%,-15%
CN(C)Cc1ccccc1OC(=O)N(C)C,?,1%,-20%,.,-12%
O=C(Nc1ccc(NC(=O)c2ccco2)nc1)c1ccco1,?,?,-43%,i,-10%
COc1ccc(/C=N/Nc2cc(C)nc3ccc(Br)cc23)cc1,4.5µM*,?,-29%,?,-30%
O=S(=O)(c1cc(F)ccc1F)N1CCN(c2ncnc3ccccc23)CC1,.,.,10µM*,.,.
Cc1ccc(-n2sc3cc(F)ccc3c2=O)c(C)c1,.,.,?,-13%,?
Cc1nc2c(=O)n(C)c(=O)nc-2n(C)n1,0.89µM*,0.56µM*,2.8µM*,?,0.5µM*
CC(C)n1c2ccccc2c2nnc(SCC(=O)Nc3ccccc3C(=O)O)nc21,26%[46.1 µM],-15%,10%,0%,5%
CCCCN(C(=O)c1cccc(S(=O)(=O)N2CCN(C)CC2)c1)c1c(N)n(CCC)c(=O)[nH]c1=O,?,-2%,2%,-7%,-7%
CN(Cc1cccc(-c2ccncc2)c1)C(=O)Oc1ccccc1Cc1ccccc1,.,.,22µM*,2%,-21%
O=C1C(Br)=C(c2ccccc2)C(c2ccccc2)=C1c1ccccc1,?,?,3.5µM*,-7%,-10%
Cc1ccc(C2CC(=O)c3cnc(N4CCc5ccccc5C4)nc3C2)cc1 (configuration not stated),-1%,3.7µM*,-5%,.,.
COc1cccc(-n2nnc3c(=O)n(Cc4ccc(C)cc4)cnc32)c1,?,4.1µM*,0%,.,.
